From PubChem BioAssay (NCATS) come the findings set out here.

SMILES strings stand for the structures. “And” between values parts separate entries of the source, which are not always exact repeats. Equal entries are not always repeated. Results filed as inconclusive are left out. The source made the active and inactive calls. Unless noted, calls come from the whole dose curve; as a rule, active = well fitted curve in the direction sought with a large enough effect in the repeat runs; inconclusive = weak or mixed curves; inactive = no such curve, though single readings can be large; an effect the other way counts as inactive or inconclusive.

Experiment [1] is described as follows: Primary qHTS for small molecule stabilizers of the endoplasmic reticulum resident proteome: Secreted ER Calcium Modulated Protein (SERCaMP) assay (AID 1508630; active = well fitted curve in the direction sought with a large enough effect; an effect the other way counts as inactive or inconclusive; note: % is set by controls: 0 for no effect and ±100 for the full control effect). The procedure, abridged:
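GLuc-SERCaMP-expressing SH-SY5Y cells, pretreated 16 h with compound, are challenged with thapsigargin to empty ER calcium stores; after 4 h, coelenterazine is added directly to the medium and luminescence is imaged.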
(qHTS replaces the single test concentration by a dilution series.)

Experiment [2] can be described thus: A High-Content qHTS Against Drug Library for the Identification of Small Molecules that Inhibit DYT1 Early Onset Primary Dystonia-Associated Cell Pathology (AID 1645839; calls by dose curve; note: potency is the fitted concentration of half-maximal effect). In short, it runs like this: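 In this high-content image screen, delE TorsinA mislocalization in inducible Flp-In 293 cells is scored as %pathology, with cell count serving as the counterscreen. Compound exposure lasts 48 h under tetracycline induction in reduced-serum medium.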

The target of experiment [3] is Cytochrome P450 2D6 (Homo sapiens) (UniProt P10635). Briefly: Cytochrome P450 family 2 subfamily D member 6 (CYP2D6) small molecule antagonists: luciferase biochemical (cell-free) qHTS assay (AID 1645840). For activity change, negative = inhibition: % is set by controls: 0 for no effect and ±100 for the full control effect. Note: nearly all actives have a fitted effect of over 55% in size. Note: potency is the fitted concentration of half-maximal effect. The procedure, abridged:
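P450-Glo luminescent screen: recombinant CYP2D6 enzyme–proluciferin substrate mix preincubated with compound 10 min at room temperature, then NADPH regeneration added for 1 h at room temperature. Detection reagent added for 20 min; luciferin light read as relative luminescence units.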

Experiment [4] concerns the target Cytochrome P450 2C9 (Homo sapiens) (UniProt P11712). Briefly: Cytochrome P450 family 2 subfamily C member 9 (CYP2C9) small molecule antagonists: luciferase biochemical (cell-free) qHTS assay (AID 1645842). For activity change, negative = inhibition: % is set by controls: 0 for no effect and ±100 for the full control effect. Note: nearly all actives have a fitted effect of over 55% in size. Note: potency is the fitted concentration of half-maximal effect. In short, it runs like this:
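Luminescence, after 20 min with luciferin detection reagent, reflected CYP2C9 turnover during a 1 h NADPH-driven reaction at 37C. Enzyme-substrate mix contained 0.4% bovine serum albumin and was preincubated with compound 10 min at room temperature.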

Experiment [5] can be described thus: Cytotoxicity counterscreen for inhibitors of SARS-CoV-2 cell entry (AID 1645845; calls by dose curve; note: nearly all actives have a fitted effect of over 50% in size). The procedure, abridged: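 48 h compound treatment (after 1 h preincubation), HEK293-ACE2 cells, 37 C/5% CO2; ATP luminescence endpoint; normalized to cell wells and media blanks.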
On the technique in general: Counterscreens check selectivity or assay interference.

Experiment [6] in a line: Primary qHTS to identify inhibitors of SARS-CoV-2 cell entry (AID 1645846; calls by dose curve; note: nearly all actives have a fitted effect of over 45% in size; note: potency is the fitted concentration of half-maximal effect). The following applies: activity change, negative = inhibition: at 57.1 µM (top of the series) unless noted. In short, it runs like this: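 Using luciferase-reporting pseudoviruses carrying Wuhan-Hu-1 spike, the screen tracks entry into stably ACE2-expressing cells over 48 hr. Activity is expressed relative to spike particles versus particles lacking any fusion protein.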

Experiment [7] has as its target Cytochrome P450 3A4 (Homo sapiens) (UniProt P08684). The experiment is described as follows: Cytochrome P450 family 3 subfamily A member 4 (CYP3A4) small molecule antagonists: luciferase qHTS assay (AID 1645841). Note: nearly all actives have a fitted effect of over 45% in size. Note: potency is the fitted concentration of half-maximal effect. The procedure, abridged:
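Luminescent CYP3A4 activity readout: compounds plus enzyme-substrate mix 10 min at room temperature, reaction started with NADPH regenerating system for 1 h, stopped with detection reagent, read after 20 min. Ketoconazole served as control.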

The target in experiment [8] is N-terminal Xaa-Pro-Lys N-methyltransferase 1 (Homo sapiens) (UniProt Q9BV86). The experiment is described as follows: Confirmatory qHTS for Inhibitors of N-terminal methyltransferase 1 (NTMT1): MTaseGlo Assay (AID 1645874; active = well fitted curve in the direction sought with a large enough effect; an effect the other way counts as inactive or inconclusive; note: potency is the fitted concentration of half-maximal effect; nearly all actives have a fitted effect of over 65% in size). The following applies: NTMT1 enzyme, MTase-Glo SAH luminescence. The procedure, abridged:
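Preincubation of NTMT1 (125 nM) plus SAM (100 uM) with test compounds lasted 15 min; methylation of 1 uM SPKRIA then proceeded 30 min in the dark at room temperature. Luciferase signal reported SAH produced.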

Sequence of Cytochrome P450 3A4 (Homo sapiens) (P08684 whole entry, looked up): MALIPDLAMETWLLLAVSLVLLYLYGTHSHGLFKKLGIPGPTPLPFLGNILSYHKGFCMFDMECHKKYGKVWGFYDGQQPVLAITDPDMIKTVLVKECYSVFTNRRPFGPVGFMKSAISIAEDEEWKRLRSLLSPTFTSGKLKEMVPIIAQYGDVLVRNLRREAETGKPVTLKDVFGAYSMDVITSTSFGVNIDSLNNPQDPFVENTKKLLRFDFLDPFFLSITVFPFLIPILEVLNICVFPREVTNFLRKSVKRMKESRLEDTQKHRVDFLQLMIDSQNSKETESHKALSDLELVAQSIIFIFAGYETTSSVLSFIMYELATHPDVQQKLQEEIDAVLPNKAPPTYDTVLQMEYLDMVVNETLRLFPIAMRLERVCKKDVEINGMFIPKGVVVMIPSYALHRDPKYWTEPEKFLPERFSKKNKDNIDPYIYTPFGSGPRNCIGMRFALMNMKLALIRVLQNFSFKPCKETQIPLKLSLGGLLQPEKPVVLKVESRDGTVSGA
Sequence of Cytochrome P450 2D6 (Homo sapiens) (P10635 whole entry, looked up): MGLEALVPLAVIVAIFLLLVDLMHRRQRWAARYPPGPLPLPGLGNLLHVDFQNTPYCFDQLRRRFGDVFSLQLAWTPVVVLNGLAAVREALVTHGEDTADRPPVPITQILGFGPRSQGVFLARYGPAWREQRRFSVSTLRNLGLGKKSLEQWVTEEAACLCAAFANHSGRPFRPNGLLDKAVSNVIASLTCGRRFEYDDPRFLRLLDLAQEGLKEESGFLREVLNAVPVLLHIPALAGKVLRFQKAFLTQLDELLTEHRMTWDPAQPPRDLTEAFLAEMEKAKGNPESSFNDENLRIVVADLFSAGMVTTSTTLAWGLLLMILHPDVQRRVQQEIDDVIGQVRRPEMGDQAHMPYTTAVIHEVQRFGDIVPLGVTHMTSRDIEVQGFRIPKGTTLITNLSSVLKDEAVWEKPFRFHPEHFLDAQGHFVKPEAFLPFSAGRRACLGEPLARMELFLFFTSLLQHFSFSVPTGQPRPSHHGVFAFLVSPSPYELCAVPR
Sequence of Cytochrome P450 2C9 (Homo sapiens) (P11712 whole entry, looked up): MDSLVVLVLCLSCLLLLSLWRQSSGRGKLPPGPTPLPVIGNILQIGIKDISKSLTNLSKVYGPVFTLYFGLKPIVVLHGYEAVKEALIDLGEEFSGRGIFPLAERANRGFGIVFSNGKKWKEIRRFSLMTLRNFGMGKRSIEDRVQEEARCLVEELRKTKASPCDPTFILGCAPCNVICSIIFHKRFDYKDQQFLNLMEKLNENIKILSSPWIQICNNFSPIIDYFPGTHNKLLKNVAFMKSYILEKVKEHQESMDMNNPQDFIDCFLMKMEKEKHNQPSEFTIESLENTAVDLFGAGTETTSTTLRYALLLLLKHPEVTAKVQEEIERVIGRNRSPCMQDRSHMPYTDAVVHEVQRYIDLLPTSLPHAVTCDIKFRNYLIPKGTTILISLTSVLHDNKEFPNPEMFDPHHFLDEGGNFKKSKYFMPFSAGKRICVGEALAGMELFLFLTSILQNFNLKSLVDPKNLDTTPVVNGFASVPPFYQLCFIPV
Sequence of N-terminal Xaa-Pro-Lys N-methyltransferase 1 (Homo sapiens) (Q9BV86 whole entry, looked up): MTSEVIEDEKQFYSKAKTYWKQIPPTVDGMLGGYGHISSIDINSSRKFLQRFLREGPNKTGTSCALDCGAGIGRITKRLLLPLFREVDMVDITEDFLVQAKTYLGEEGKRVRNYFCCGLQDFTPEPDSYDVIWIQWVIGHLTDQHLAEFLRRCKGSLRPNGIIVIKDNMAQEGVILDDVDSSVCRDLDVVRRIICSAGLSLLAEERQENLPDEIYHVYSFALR

On to `O=[N+]([O-])/N=C1\NCCN1Cc1ccc(Cl)nc1`, for which the Potency entry in experiment [1], in experiment [2], in experiment [3], in experiment [4] and in experiment [5] was “inactive” in each case. The activity change, negative = inhibition in experiment [6] is -0.0091%.
Turning to `CCC(=O)O[C@@H]1C=C2CCC3C(CCC4(C)C3CC[C@@H]4OC(=O)CC)C2CC1` (stereo partly specified), the Potency result in experiment [1], in experiment [2] and in experiment [5] was “inactive” each time. The Potency in experiment [4] is 19.5 µM (active). Moreover, in experiment [6], the activity change, negative = inhibition came out at 4.26%.
In the case of `CC=C(C)C(=O)N[C@@H](c1ccccc1)[C@@H](O)C(=O)O[C@H]1C[C@@]2(O)[C@@H](OC(=O)c3ccccc3)[C@@H]3[C@]4(OC(C)=O)CO[C@@H]4C[C@H](O)[C@@]3(C)C(=O)[C@H](OC(C)=O)C(=C1C)C2(C)C`, the Potency result in experiment [1] was “inactive”.
Take `C#C[C@]1(O)C=C[C@@H]2[C@@H]3CCC4=CC(=O)CC[C@@H]4[C@H]3CC[C@@]21CC`: the Potency entry in experiment [1] is “inactive”.
Consider `ClC1=C(Cl)[C@]2(Cl)[C@@H]3[C@@H]4C[C@@H]([C@H]5O[C@@H]45)[C@@H]3[C@@]1(Cl)C2(Cl)Cl`, for which the Potency result in experiment [1] and in experiment [3] was “inactive” each time.
With `Cc1cc(O)ccc1Cl`, the Potency result in experiment [1], in experiment [2], in experiment [3], in experiment [4], in experiment [5] and in experiment [6] was “inactive” throughout.
In the case of `O=[N+]([O-])c1cc([N+](=O)[O-])c2ccccc2c1`, the Potency entry in experiment [1], in experiment [2], in experiment [3] and in experiment [4] was “inactive” throughout.
With `CC1=C(C(=O)O)N2C(=O)[C@@H](N)[C@H]2SC1`, the Potency entry in experiment [1], in experiment [3] and in experiment [4] was “inactive” in each case. For the same compound, the % pathology change, negative = correction in experiment [2] was 1.33% [at 19.1 µM] (inactive).
On to `COC(=O)c1cncn1C(C)c1ccccc1` (stereo unspecified), for which the Potency entry in experiment [1], in experiment [2], in experiment [5] and in experiment [6] was “inactive” in each case. Moreover, the results for the Potency in experiment [3] and in experiment [4] were 7.76 µM (active) and 11 µM (active), respectively.
`CC(=Cc1csc(C)n1)[C@@H]1C[C@H]2O[C@@H]2CCC[C@H](C)[C@@H](O)[C@@H](C)C(=O)C(C)(C)[C@@H](O)CC(=O)O1`: the Potency result in experiment [1] is “inactive”.
As to `C[C@]12N[C@H](Cc3ccccc31)c1ccccc12`, the Potency entry in experiment [1] was “inactive”.
As for `N=c1c2c(-c3ccccc3)c(-c3ccccc3)n(Cc3ccccc3)c2ncn1C1CCC(O)CC1` (stereo unspecified), the Potency entry in experiment [1] is “inactive”.
On to `CC(C)NCC(O)c1ccc([N+](=O)[O-])cc1` (stereo unspecified), for which the Potency entry in experiment [1], in experiment [2], in experiment [7] and in experiment [4] was “inactive” each time.
With `CCCCCCCCCCCCCCCC[N+](C)(C)C`, the Potency entry in experiment [1] and in experiment [4] was “inactive” in each case. Further, the Potency in experiment [2] is 12.6 µM (active); in experiment [3], 871 nM (active) and 849 nM (active); in experiment [6] it was 25.1 µM (active).
Consider `CN[C@@H](C)[C@H](O)c1ccccc1`, for which the Potency result in experiment [1], in experiment [2], in experiment [3] and in experiment [4] was “inactive” each time.
Turning to `S=C(SSC(=S)N1CCCCC1)N1CCCCC1`, the Potency result in experiment [1], in experiment [2] and in experiment [3] was “inactive” each time. Also, the Potency in experiment [6] is 1.12 µM (active).
With `CC(=O)[O][Hg][c]1ccccc1`, in experiment [1], the Potency entry is “inactive”. Further, the Potency was 2.82 µM (active) in experiment [2]; 0.617 µM (active) in experiment [3]; 7.76 µM (active) in experiment [7]; 2.45 µM (active) in experiment [4]; 1.58 µM (active) in experiment [6]; 1.07 µM (active) in experiment [8].
Consider `O=S(=O)(O)C(F)(F)C(F)(F)C(F)(F)C(F)(F)F`, for which the Potency result in experiment [1], in experiment [2] and in experiment [3] was “inactive” in each case. Further, the Potency in experiment [4] was 18.9 µM (active).
As for `C1CCC(NC2CCCCC2)CC1`, the Potency entry in experiment [1], in experiment [2], in experiment [4], in experiment [5] and in experiment [6] was “inactive” each time. Besides, the Potency in experiment [3] was 1.23 µM (active).
As for `C=C[C@@H]1CN2CCC1C[C@H]2[C@H](O)c1ccnc2ccccc12` (stereo partly specified), the Potency entry in experiment [1] is “inactive”.
Regarding `Clc1cnc(Oc2ccc(Oc3ncc(Cl)cc3Cl)cc2)c(Cl)c1`, the Potency entry in experiment [1] was “inactive”.
On the same count and under the same terms, the result for `C[C@@H]1O[C@@H](O[C@@H]2C=C3CC[C@@H]4[C@@H](CC[C@]5(C)[C@H](c6ccc(=O)oc6)CC[C@@]45O)[C@@]3(C)CC2)[C@H](O)[C@H](O)[C@H]1O` reads “inactive”.
For the compound `O=C(O)CNC(=O)c1c(O)c2ccccc2n(Cc2ccccc2)c1=O`, the Potency entry in experiment [1], in experiment [3], in experiment [7] and in experiment [5] was “inactive” throughout. Further, the activity change, negative = inhibition in experiment [6] turned out to be 2.25%.
`C=CC(=O)NCNC(=O)C=C`: the Potency entry in experiment [1], in experiment [3] and in experiment [4] was “inactive” each time.
Turning to `O=C(NCC1CCOCC1)c1cnc(Nc2ccc(Cl)cc2Cl)nc1C(F)(F)F`, the Potency result in experiment [1], in experiment [3], in experiment [7] and in experiment [5] was “inactive” throughout. In experiment [6], the activity change, negative = inhibition was -4.18%.
In the case of `O=C(Oc1ccc([N+](=O)[O-])cc1)N1CCN(Cc2cccc(Oc3ccccc3)c2)CC1`, the Potency result in experiment [1] was “inactive”. Also, the Potency in experiment [3] is 2.68 µM (active); in experiment [4], 19 µM (active).
As for `CN(C)[C@@H]1C(=O)C(C(N)=O)=C(O)[C@@]2(O)C(=O)C3=C(O)c4c(O)cccc4[C@@](C)(O)[C@H]3[C@H](O)[C@@H]12`, the Potency result in experiment [1], in experiment [4], in experiment [5] and in experiment [6] was “inactive” each time. The activity change, negative = inhibition in experiment [6] is -8.27%.
